The full ranking holds about 1,300 sequences; the median of “log fluorescence intensity” is about 8.9, and the highest 2% start at about 13. The sample as a whole holds a higher share of the highest values than the screen did.
The sequences below were run against T1, ELK1 (Homo sapiens, UniProt P19419 1-428) (assay: custom PBM; custom protein-binding microarray; buffer, salt, pH and temperature not stated; high values mean tight binding). Conditions: dsDNA, one strand shown.
T1 sequence: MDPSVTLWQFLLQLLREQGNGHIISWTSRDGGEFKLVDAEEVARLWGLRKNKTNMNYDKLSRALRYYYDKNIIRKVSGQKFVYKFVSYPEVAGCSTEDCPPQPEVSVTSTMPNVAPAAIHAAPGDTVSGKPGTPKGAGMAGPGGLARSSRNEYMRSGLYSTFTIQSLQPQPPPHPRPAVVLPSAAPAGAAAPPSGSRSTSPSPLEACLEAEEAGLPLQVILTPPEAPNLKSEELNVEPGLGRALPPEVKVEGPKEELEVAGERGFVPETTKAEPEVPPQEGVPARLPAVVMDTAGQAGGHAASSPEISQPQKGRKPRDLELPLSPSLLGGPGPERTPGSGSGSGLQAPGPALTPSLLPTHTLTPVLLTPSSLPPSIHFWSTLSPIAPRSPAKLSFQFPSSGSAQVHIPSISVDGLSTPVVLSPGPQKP

Sequence	binding signal
AGGAAGTGTCGTAAACGTCGGATATCCGGTTCTTCTGTCTTGATTCGCTTGACGCTGCTG	12.3 log fluorescence intensity
TACTGACTAATATATGCGAATGCACATGAATAGACCGTCTTGATTCGCTTGACGCTGCTG	8.92 log fluorescence intensity
TGTCGGGTAAGGGAATGTAGATCACGTGAATGAATAGTCTTGATTCGCTTGACGCTGCTG	8.98 log fluorescence intensity
TAGAGGGAAGACGGTTGTGGTAGTTCCGGGTATTAAGTCTTGATTCGCTTGACGCTGCTG	11.2 log fluorescence intensity
CACAATTTTTACAGTAATGTAGCATGCGTAACTCCTGTCTTGATTCGCTTGACGCTGCTG	8.94 log fluorescence intensity
CGGAAGTGTCGTAAACGTCGGATATCCGCTTCTTCTGTCTTGATTCGCTTGACGCTGCTG	11.5 log fluorescence intensity
GGAAAAAGGCCCAGGGAAACACCGGAAGTGGGCTTAGTCTTGATTCGCTTGACGCTGCTG	11.4 log fluorescence intensity
CGGAAGTCTCGTAAACGTCGGATATCCGGTTCTTCTGTCTTGATTCGCTTGACGCTGCTG	12 log fluorescence intensity
TACTGACTTATATATGCGAATGCACATGAATAGAACGTCTTGATTCGCTTGACGCTGCTG	8.92 log fluorescence intensity
GTAAAAAGGCCCAGGGTAACACCGGAAGTGGGCTTAGTCTTGATTCGCTTGACGCTGCTG	10.9 log fluorescence intensity
CGGAAGTGTCATAAACGTCGGATATCCGGTTCTTCTGTCTTGATTCGCTTGACGCTGCTG	12.1 log fluorescence intensity
CACAGTTTTTACAGTAATGTAGCACGCGTAACTCCTGTCTTGATTCGCTTGACGCTGCTG	8.91 log fluorescence intensity
CGGAAGTGTCGTAAACGGCGGATATCCGGTTCTTCTGTCTTGATTCGCTTGACGCTGCTG	12.6 log fluorescence intensity
GTGTATAGGATCCCATCCAACACACGTATTAAAATGGTCTTGATTCGCTTGACGCTGCTG	9.05 log fluorescence intensity
GCTGCTGCGGTGCATACCCCACCGGATGTGACCTCGGTCTTGATTCGCTTGACGCTGCTG	10.1 log fluorescence intensity
GCTGATGCGGTGCATACCCCACCGGATGTGACCCCGGTCTTGATTCGCTTGACGCTGCTG	10.2 log fluorescence intensity
GTGTATAGGATCCCATCCAACACACGGGTTAAAATGGTCTTGATTCGCTTGACGCTGCTG	8.95 log fluorescence intensity
CACAATTTTTACAGTAATGTAGCACGCGTTACTCCTGTCTTGATTCGCTTGACGCTGCTG	9.11 log fluorescence intensity
GATTAATTTCTTCCCTTATTCGCACGTGCCATAACAGTCTTGATTCGCTTGACGCTGCTG	9.19 log fluorescence intensity
TCCGGCTATCAGCTCCACCCACTTCAGGCCTTGTAGGTCTTGATTCGCTTGACGCTGCTG	9.1 log fluorescence intensity
GATTAATTTCTGCCATTATTCGCACGTGCCATAACAGTCTTGATTCGCTTGACGCTGCTG	8.92 log fluorescence intensity
TCCGGCTACCAGTTCCACCCACTTCAGGCCTTGTAGGTCTTGATTCGCTTGACGCTGCTG	9.18 log fluorescence intensity
CGGAAGTGTCGTAAACATCGGATATCCGGTTCTTCTGTCTTGATTCGCTTGACGCTGCTG	12.6 log fluorescence intensity
CGGAAGTGTCGTAAACGTCGGATATCCGGTTATTCTGTCTTGATTCGCTTGACGCTGCTG	12.5 log fluorescence intensity
CGGAAGTGTCGTAAACGTCGGATATCCGGTTCTTATGTCTTGATTCGCTTGACGCTGCTG	12.4 log fluorescence intensity
GGGAAGTGTCGTAAACGTCGGATATCCGGTTCTTCTGTCTTGATTCGCTTGACGCTGCTG	12.6 log fluorescence intensity

Sequence	binding signal
TACTGATTTATATATGCGAATGCACATGAATAGACCGTCTTGATTCGCTTGACGCTGCTG	8.91 log fluorescence intensity
CTGGGACTTGGCCCAACTCTGCCACGTGGGTCGTTTGTCTTGATTCGCTTGACGCTGCTG	8.95 log fluorescence intensity
TACTTACTTATATATGCGAATGCACATGAATAGACCGTCTTGATTCGCTTGACGCTGCTG	9.06 log fluorescence intensity
CAGCATAGTACTTCTTCCCTGAAGCAATTGATAACCGTCTTGATTCGCTTGACGCTGCTG	8.98 log fluorescence intensity
GTGTATAGGATCCCATCCCACACACGTGTTAAAATGGTCTTGATTCGCTTGACGCTGCTG	9.07 log fluorescence intensity
GGAAAAAGGCCCAGGGTAACTCCGGAAGTGGGCTTAGTCTTGATTCGCTTGACGCTGCTG	10.4 log fluorescence intensity
TAAAGGGAAGACGGTTGTGGTACTTCCGGGTATTAAGTCTTGATTCGCTTGACGCTGCTG	12 log fluorescence intensity
TCCAGCTACCAGCTCCACCCACTTCAGGCCTTGTAGGTCTTGATTCGCTTGACGCTGCTG	8.99 log fluorescence intensity
TGTCGGGTAAGGAAATGTAGATCACGTGAATGAAAAGTCTTGATTCGCTTGACGCTGCTG	8.91 log fluorescence intensity
TGTCAGGTAAGGGAATGTAGATCACGTGAATGAAAAGTCTTGATTCGCTTGACGCTGCTG	8.9 log fluorescence intensity
CGGAAGTGTCGTAGACGTCGGATATCCGGTTCTTCTGTCTTGATTCGCTTGACGCTGCTG	12.3 log fluorescence intensity
TCCGGCTACCAGCGCCACCCACTTCAGGCCTTGTAGGTCTTGATTCGCTTGACGCTGCTG	8.91 log fluorescence intensity
CGCAAGTGTCGTAAACGTCGGATATCCGGTTCTTCTGTCTTGATTCGCTTGACGCTGCTG	12.6 log fluorescence intensity
CGGAAGTGTCGTAAACGTCGGATATCCGGGTCTTCTGTCTTGATTCGCTTGACGCTGCTG	11.9 log fluorescence intensity
CTGGGACTTGATCCAACTCTGCCACGTGGGTCGTTTGTCTTGATTCGCTTGACGCTGCTG	8.95 log fluorescence intensity
TAAAGGGAAGACGGTTGTGGTAGGTCCGGGTATTAAGTCTTGATTCGCTTGACGCTGCTG	8.98 log fluorescence intensity
CGGAAGTGTCGTATACGTCGGATATCCGGTTCTTCTGTCTTGATTCGCTTGACGCTGCTG	12.5 log fluorescence intensity
TAAAGGGAAGACGGGTGTGGTAGTTCCGGGTATTAAGTCTTGATTCGCTTGACGCTGCTG	11.2 log fluorescence intensity
CGAAAGTGTCGTAAACGTCGGATATCCGGTTCTTCTGTCTTGATTCGCTTGACGCTGCTG	12.5 log fluorescence intensity
CGGAAGTGTCGTAAATGTCGGATATCCGGTTCTTCTGTCTTGATTCGCTTGACGCTGCTG	12.7 log fluorescence intensity
CTGGGACTTGACCCAACTCTGCCGCGTGGGTCGTTTGTCTTGATTCGCTTGACGCTGCTG	8.91 log fluorescence intensity
TAAAGGGAAGACGGTTGTGGTAGTTCCGGGTACTAAGTCTTGATTCGCTTGACGCTGCTG	11.3 log fluorescence intensity
TACTGACTTATATATGCGAATGCACATGATTAGACCGTCTTGATTCGCTTGACGCTGCTG	9 log fluorescence intensity
CGGAAGTGTCGTAAACGTCGGATATCCGGTTCTTCGGTCTTGATTCGCTTGACGCTGCTG	12.4 log fluorescence intensity
CGGAAGTGTTGTAAACGTCGGATATCCGGTTCTTCTGTCTTGATTCGCTTGACGCTGCTG	12 log fluorescence intensity
CGGAACTGTCGTAAACGTCGGATATCCGGTTCTTCTGTCTTGATTCGCTTGACGCTGCTG	12.5 log fluorescence intensity
